Only a selection was taken, and hits are over-represented in it overall.
OvCa metastasis = Primary qHTS assay for Inhibitors of ovarian cancer metastasis using an organotypic tumor microenvironment (TME) model. actives 0.1% (n = 46,000). SKOV3ip1-GFP adhesion/invasion on 3D omental model, fluorescence. Potency, µM (titrated, usually from 45.8 µM), inactives show at the highest dose activity change, negative = inhibition, usual class: inhibitors;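 note: plate controls were DMSO wells for no effect and tomatine positive control wells for full effect; nearly all actives have a fitted effect of over 65% in size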
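qHTS, 4-pt dose (0.36-46 umol/L); SKOV3ip1-GFP, 1,200 cells/well, no FBS; primary omental fibroblast/mesothelial co-culture 48 h pre-grown; 2 h RT + 16 h 37 C; PBS wash, 4% PFA; GFP count 488/509 nm.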
FH mod = Identification of activators of human fumarate hydratase by quantitative high-throughput screening; AID 1347055, 2019; Potency, µM (titrated, usually from 79.9 µM), for inactives: at the top dose activity change, negative = inhibition, hits mostly inhibitors; FH coupled MDH/diaphorase resazurin fluorescence, 15 min; actives 0.22% (n = 54,000); Fumarate hydratase, mitochondrial (Homo sapiens), P07954; note: the screen sought activators but most active calls are inhibition curves; nearly all actives have a fitted effect of over 45% in size
Target sequence (P07954 whole entry, looked up): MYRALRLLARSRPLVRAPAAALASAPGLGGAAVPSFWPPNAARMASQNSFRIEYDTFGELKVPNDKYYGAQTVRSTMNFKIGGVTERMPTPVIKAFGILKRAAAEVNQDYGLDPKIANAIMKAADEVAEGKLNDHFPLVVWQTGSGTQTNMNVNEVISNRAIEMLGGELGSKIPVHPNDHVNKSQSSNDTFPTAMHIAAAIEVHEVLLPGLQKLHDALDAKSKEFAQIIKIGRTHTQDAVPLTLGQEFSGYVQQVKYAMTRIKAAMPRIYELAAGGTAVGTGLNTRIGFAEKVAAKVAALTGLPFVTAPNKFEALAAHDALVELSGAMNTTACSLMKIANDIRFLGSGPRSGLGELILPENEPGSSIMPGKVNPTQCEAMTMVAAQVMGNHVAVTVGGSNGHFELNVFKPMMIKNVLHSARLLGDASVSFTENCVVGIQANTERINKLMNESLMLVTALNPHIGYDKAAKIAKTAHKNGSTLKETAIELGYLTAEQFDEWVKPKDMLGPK
p53null 32C tox = qHTS Screen for Compounds that Selectively Target Cancer Cells with p53 Mutations: Cytotoxicity of p53 Null Cells at the Permissive Temperature. actives 0.62% (n = 55,000). AID 903, 2007. Potency, µM (doses to about 46.1 µM), inactives show top-dose activity change, negative = cytotoxicity, hits mostly cytotoxic. H1299-neo p53 null cells, ATP luminescence, 24 h, 32C;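 note: 0% = DMSO only and -100% = full killing by 100 µM tamoxifen; nearly all actives have a fitted effect of over 55% in size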
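Luminescent ATP readout gave cell viability of p53-null H1299-neo cells after a 24 h compound exposure at the permissive 32C. Titrations ran up to 46 uM, and AC50s were fitted with the standard Hill equation.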
NTMT1 inhibitor = Primary qHTS for Inhibitors of N-terminal methyltransferase 1 (NTMT1): MTaseGlo Assay; N-terminal Xaa-Pro-Lys N-methyltransferase 1 (Homo sapiens), Q9BV86; NTMT1 MTase-Glo SAH luminescence, purified enzyme; Potency, µM (highest dose often 114 µM), for inactives: at the top dose activity change, negative = inhibition, actives largely listed as inhibitors; actives 2.5% (n = 59,000);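 note: plate controls were DMSO vehicle for no effect and no enzyme for full effect; nearly all actives have a fitted effect of over 65% in size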
Target sequence (Q9BV86 whole entry, looked up): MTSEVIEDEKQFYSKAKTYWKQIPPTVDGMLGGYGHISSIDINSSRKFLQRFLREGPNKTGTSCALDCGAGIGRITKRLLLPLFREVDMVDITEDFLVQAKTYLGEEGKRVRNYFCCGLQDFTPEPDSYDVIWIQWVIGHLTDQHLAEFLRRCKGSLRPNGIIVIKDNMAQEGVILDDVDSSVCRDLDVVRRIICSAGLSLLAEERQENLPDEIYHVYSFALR
p53null 39C kill = qHTS Screen for Compounds that Selectively Target Cancer Cells with p53 Mutations: Cytotoxicity of p53 Null Cells at the Nonpermissive Temperature. Potency, µM (doses to about 46.1 µM), for inactives: top-dose activity, negative = cell killing, actives largely listed as cytotoxic. AID 904, 2007. actives 0.97% (n = 55,000). H1299 p53-null (neo) cells, 39C, ATPlite viability, 24 h;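 note: 0% = DMSO only and -100% = full killing by 100 µM tamoxifen; nearly all actives have a fitted effect of over 50% in size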
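Cells seeded at 600/well, 37C overnight. Compound added (up to 46 uM), plates shifted to 39C for 24 hr. ATPlite added, luminescence read after 20 min at room temperature.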
The depositor's hits bear a star; i = inactive; ? = inconclusive; / = not tested or not shown; ! = not confirmed by another sample; [ ] = dose if it differs, or a comment. Calls come from the whole dose curve; as a rule, active = well fitted curve in the direction sought with a large enough effect; inconclusive = small, poorly fitted or top-dose-only effect, or another doubt; inactive = no such curve, though single readings can be large; an effect the other way counts as inactive or inconclusive. Unless noted, % is set by controls: 0 for no effect and ±100 for the full control effect; potency is the fitted concentration of half-maximal effect.

SMILES | OvCa metastasis | FH mod | p53null 32C tox | NTMT1 inhibitor | p53null 39C kill
O=C(CSc1nccn1-c1ccc(Cl)cc1)Nc1nc2ccccc2s1 | i | 3% | -6% | -16% | 20%
COc1ccccc1NC(=O)OCC1CCN(C(=O)OC(C)(C)C)CC1 | / | -4% | / | 2%[57.5 µM] | /
COc1ccccc1CNC(=O)CSc1ncc2c(n1)-c1ccccc1N(Cc1ccc(C)cc1)S2(=O)=O | 3% | 0% | 3% | 79µM* | -10%
C=C1C(=O)O[C@H]2CC(=C)[C@H]3CC[C@@](C)(O)[C@@H]3CC12 (some centres undefined) | / | -24% | / | 12%[57.5 µM] | /
CCC(=O)N1c2ccccc2CC1C(=O)NCCCN1CCN(c2ccc(F)cc2)CC1 (centres undefined) | i | -25% | -3% | 89µM* | -16%
COc1ccc(N2CCN(c3nc4ccccc4n4c(C)nnc34)CC2)cc1 | 3% | 0% | 5% | 79µM* | 6%
Cn1cnc2c(F)c(Nc3ccc(Br)cc3Cl)c(C(=O)NOCCO)cc21 | 10% | 6% | / | 89µM*! | /
Cc1ccc(-c2ccc(=O)n(CC(=O)NCCCN(C)C)n2)cc1 | / | / | / | 11% | /
CCc1ccccc1N(CC)C(=O)c1cc2c(s1)-c1ccccc1SC2 | 12% | ? | -1% | -14% | 13µM*
O=C(c1cnc(N2CCOCC2)c2ccccc12)N1CCN(c2ccc(F)cc2)CC1 | -4% | -8% | 2% | -8% | 103%
CCCCCCCCCCCCCCCC(=O)O | / | 0%[53.3 µM] | / | 6%[57.5 µM] | /
CCOC(=O)NNc1ccc(N(CC)CC(C)O)nn1 (centres undefined) | / | -8%[53.3 µM] | / | 28µM* | /
COc1ccc([S+](=O)([O-])N2CCCN([S+](=O)([O-])c3ccc(OC)c(N)c3)CC2)cc1N | / | / | / | 5%[57.5 µM] | /
C#CCn1c(/C=C/c2ccc(Cl)cc2)nc2ccccc21 | -4% | -19% | 3.2µM* | ? | 4µM*
Cc1c(C(=O)OC[C@H]2CCCO2)[nH]c2c1C(=O)CC(c1ccco1)C2 (some centres undefined) | / | / | / | 50µM* | /
Cc1cc([N+](=O)[O-])ccc1NC(=O)/C=C/c1cccs1 | / | / | -17% | / | /
CO/N=C(/C(=O)N[C@@H]1C(=O)N2C(C(=O)O)=C(Cn3ccc(=N)n3CCO)CS[C@H]12)c1csc(N)n1 | / | 2% | / | -4%[57.5 µM] | /
Cc1ccc(Cn2ccn(CC(=O)Nc3c(C)cc(C)cc3C)c(=O)c2=O)cc1 | -4% | 7% | 1% | 50µM* | -6%
O=C(O)c1ccc(O)c2ncc(N3CCCCC3)cc12 | / | / | / | 10% | /
CN(C)c1ccc(O)c2c1C[C@H]1C[C@H]3[C@H](N(C)C)C(=O)C(C(N)=O)=C(O)[C@@]3(O)C(=O)C1=C2O | -11% | -6%[53.3 µM] | / | 79µM*! | /
Cc1ccc(OC(=O)c2cc(-c3ccc4c(c3)OCCO4)on2)c(C)c1 | -11% | -13% | 20µM* | -1% | 32µM*
COc1cccc(N2CCN(c3ncc4c(n3)CCN(Cc3ccc(Br)cc3)C4)CC2)c1 | -3% | -8% | 3% | 50µM* | -1%
Cc1ccccc1NC(=O)c1c(NC(=O)C(F)(F)F)sc2c1CCCCC2 | i | ? | ? | -6% | ?
C=CCN(/C=C1\C(=O)O[C@@H](COC)[C@]2(C)C1=C(O)C(=O)C1=C2[C@@H](OC(C)=O)C[C@]2(C)C(=O)CC[C@H]12)CC=C | / | / | / | -23% | /
COc1ccc(N2CCN(c3oc(/C=C/c4ccccc4OC)nc3C#N)CC2)cc1 | i | -18% | -4% | 89µM* | -10%
SMILES | OvCa metastasis | FH mod | p53null 32C tox | NTMT1 inhibitor | p53null 39C kill
Cc1cc(N)c2cc(NC(=O)Nc3ccc4nc(C)cc(N)c4c3)ccc2n1 | / | 23%[53.3 µM] | / | 20µM* | /
COc1cc(OC)cc(-c2ccc3ncc4ccc(=O)n(-c5ccc(N6CCNCC6)c(C(F)(F)F)c5)c4c3c2)c1 | 7% | -20%[53.3 µM] | / | 43µM* | /
Cc1ccc2nc3sc(C(=O)NC4CCCCC4)cc3cc2c1 | / | / | / | -4%[57.5 µM] | /
CC(=O)c1ccc(S(=O)(=O)Nc2cccc(-c3ccc(N4CCCCC4)nn3)c2)cc1 | 8% | / | 10µM* | / | 7.9µM*
CCc1nnc2sc(-c3ccc(C)c(NC(=O)c4ccc(-c5cccc(Cl)c5)o4)c3)nn12 | / | / | / | 2% | /
Cc1ccccc1NS(=O)(=O)c1ccc2[nH]cc(C(=O)NC(C)c3ccccc3)c(=O)c2c1 (centres undefined) | 6% | 40µM* | 10% | -15% | 16%
Cc1ccc(NC(=O)N2CCN(c3ccc(Cl)c(Cl)c3)CC2)cc1 | -3% | -27% | 5% | 1% | ?
Cc1ccc(/C=C/C(=O)N2CCN(c3cccc(C(F)(F)F)c3)CC2)cc1 | / | / | -17% | / | -6%
CC1=C(/C=C/C(C)=C/C=C/C(C)=C/C(=O)O)C(C)(C)CCC1 | / | ? | / | 79µM*! | /
Cc1ccc(C)c(-c2[nH]c3c(c2-c2c(-n4cccc4)n(C)c(=O)[nH]c2=O)c(=O)[nH]c(=O)n3C)c1 | i | -13% | 7% | 89µM* | -13%
Cn1c(-c2cccc(Br)c2)cnc1NCc1cccc(F)c1 | -1% | -18% | -24% | -2% | -21%
CCCN(CCC)CCNC(=O)c1cc2c(-c3ccc(Cl)cc3)nn(C)c2s1 | i | -10% | ? | ? | 13µM*
CCCS(=O)c1ccc2nc(NC(=O)OC)[nH]c2c1 (centres undefined) | 24% | 6% | / | 50µM*! | /
Cc1cccc(-n2cnc3cc(C(=O)NC(C)(C)C)ccc32)c1 | / | / | / | -4% | /
CCN(CC)CCNC(=O)c1ccc2c(=O)n3nc(Nc4cccc(Cl)c4C)sc3nc2c1 | ? | -9% | ? | ? | 20µM*
NCCCC[C@H](N)C(=O)Nc1ccc(Cl)cc1C(=O)c1ccc[nH]1 | / | / | / | -13% | /
FC(F)(F)c1cccc(-c2nc(NCc3ccc(-c4cccnc4)cc3)c3ccccc3n2)c1 | / | / | / | -1% | /
CC(C)N(CCCNC(=O)Nc1ccc(C(C)(C)C)cc1)C[C@H]1O[C@@H](n2cc(Br)c3c(N)ncnc32)[C@H](O)[C@H]1O | -26% | 2%[53.3 µM] | / | 19µM* | /
CCOc1ccc(N(CC)C(=O)c2cc3c(s2)-c2ccc(Cl)cc2SC3)cc1 | 6% | -22% | -5% | 1% | 10µM*
Cc1ccc2oc(-c3ccc(NC(=O)CCC(=O)O)cc3)nc2c1 | i | -7% | 13µM* | -3% | ?
c1cc(NC2CCNCC2)nc(-c2cnc3ccccn23)c1 | / | ? | / | 45µM* | /
COc1ccc(-n2cnc3cc(N)ccc32)cc1 | / | / | -10% | / | -3%
CCC(C(=O)Nc1cccc(C#N)c1)n1c(=O)c(-c2ccccc2NC(C)=O)nc2ccccc21 (centres undefined) | 0% | ? | -10% | 4% | -2%
Cc1ccc(Nc2c(-c3ccc(N4CCOCC4)cc3)nc3ncccn23)cc1 | 21% | -4% | -1% | 21% | -20%

Screening results: PubChem BioAssay, National Center for Advancing Translational Sciences (NCATS)
